# Laboratory results: ChEMBL document CHEMBL1961873, “Compounds: GSK PKIS; Assays: Nanosyn kinase panel” (2012)
# “And” between values parts separate entries of the source, which are not always exact repeats. Equal entries are not always repeated.
# How the values were obtained:
# [1] = biological target: Tyrosine-protein kinase Fyn (Homo sapiens) (UniProt P06241); conditions: at 1 µM
# [2] = biological target: Tyrosine-protein kinase HCK (Homo sapiens) (UniProt P08631); conditions: at 0.1 µM
# [3] = biological target: Tyrosine-protein kinase HCK (Homo sapiens) (UniProt P08631); conditions: at 1 µM
# [4] = biological target: Insulin-like growth factor 1 receptor (Homo sapiens) (UniProt P08069); conditions: at 0.1 µM
# Sequence of Insulin-like growth factor 1 receptor (Homo sapiens) (P08069 31-736 limits assumed): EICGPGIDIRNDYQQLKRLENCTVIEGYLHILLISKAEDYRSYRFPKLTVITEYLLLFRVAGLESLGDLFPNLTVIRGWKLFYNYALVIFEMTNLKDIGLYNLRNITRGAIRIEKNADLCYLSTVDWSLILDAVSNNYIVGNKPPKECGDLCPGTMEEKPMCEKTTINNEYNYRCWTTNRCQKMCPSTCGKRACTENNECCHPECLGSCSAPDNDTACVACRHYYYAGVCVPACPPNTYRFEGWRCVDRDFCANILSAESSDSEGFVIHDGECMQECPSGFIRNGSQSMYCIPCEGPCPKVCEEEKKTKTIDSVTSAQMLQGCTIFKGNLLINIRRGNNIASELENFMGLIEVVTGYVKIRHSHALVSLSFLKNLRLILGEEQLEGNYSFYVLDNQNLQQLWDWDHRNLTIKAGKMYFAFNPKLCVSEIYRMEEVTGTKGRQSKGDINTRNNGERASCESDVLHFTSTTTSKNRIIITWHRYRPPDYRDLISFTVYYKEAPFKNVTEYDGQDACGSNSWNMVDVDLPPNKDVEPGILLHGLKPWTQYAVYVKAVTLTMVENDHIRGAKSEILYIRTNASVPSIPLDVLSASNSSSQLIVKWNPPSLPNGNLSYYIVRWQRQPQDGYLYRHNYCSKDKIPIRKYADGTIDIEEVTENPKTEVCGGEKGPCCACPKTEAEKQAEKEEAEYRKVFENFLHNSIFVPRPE
# Sequence of Insulin-like growth factor 1 receptor (Homo sapiens) (P08069 741-1367 limits assumed): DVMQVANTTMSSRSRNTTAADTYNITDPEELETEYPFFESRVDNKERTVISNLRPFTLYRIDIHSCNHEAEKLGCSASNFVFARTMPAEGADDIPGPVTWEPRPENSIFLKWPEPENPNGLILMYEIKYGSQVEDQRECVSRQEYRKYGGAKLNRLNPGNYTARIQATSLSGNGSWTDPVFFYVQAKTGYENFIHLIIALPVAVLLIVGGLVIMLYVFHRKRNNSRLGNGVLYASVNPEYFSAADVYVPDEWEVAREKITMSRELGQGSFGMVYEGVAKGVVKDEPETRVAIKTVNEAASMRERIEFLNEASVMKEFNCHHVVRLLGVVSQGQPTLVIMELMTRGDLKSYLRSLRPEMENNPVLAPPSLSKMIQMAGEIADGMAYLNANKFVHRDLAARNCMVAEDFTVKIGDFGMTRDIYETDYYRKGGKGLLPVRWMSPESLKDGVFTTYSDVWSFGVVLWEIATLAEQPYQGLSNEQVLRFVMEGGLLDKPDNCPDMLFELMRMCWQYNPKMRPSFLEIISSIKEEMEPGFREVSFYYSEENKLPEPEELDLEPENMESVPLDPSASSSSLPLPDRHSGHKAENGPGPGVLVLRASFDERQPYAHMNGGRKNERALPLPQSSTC
# [5] = biological target: Insulin-like growth factor 1 receptor (Homo sapiens) (UniProt P08069); conditions: at 1 µM
# [6] = biological target: Insulin receptor (Homo sapiens) (UniProt P06213); conditions: at 0.1 µM
# [7] = biological target: Insulin receptor (Homo sapiens) (UniProt P06213); conditions: at 1 µM
# [8] = biological target: Insulin receptor-related protein (Homo sapiens) (UniProt P14616); conditions: at 0.1 µM
# Sequence of Insulin receptor-related protein (Homo sapiens) (P14616 27-742 limits assumed): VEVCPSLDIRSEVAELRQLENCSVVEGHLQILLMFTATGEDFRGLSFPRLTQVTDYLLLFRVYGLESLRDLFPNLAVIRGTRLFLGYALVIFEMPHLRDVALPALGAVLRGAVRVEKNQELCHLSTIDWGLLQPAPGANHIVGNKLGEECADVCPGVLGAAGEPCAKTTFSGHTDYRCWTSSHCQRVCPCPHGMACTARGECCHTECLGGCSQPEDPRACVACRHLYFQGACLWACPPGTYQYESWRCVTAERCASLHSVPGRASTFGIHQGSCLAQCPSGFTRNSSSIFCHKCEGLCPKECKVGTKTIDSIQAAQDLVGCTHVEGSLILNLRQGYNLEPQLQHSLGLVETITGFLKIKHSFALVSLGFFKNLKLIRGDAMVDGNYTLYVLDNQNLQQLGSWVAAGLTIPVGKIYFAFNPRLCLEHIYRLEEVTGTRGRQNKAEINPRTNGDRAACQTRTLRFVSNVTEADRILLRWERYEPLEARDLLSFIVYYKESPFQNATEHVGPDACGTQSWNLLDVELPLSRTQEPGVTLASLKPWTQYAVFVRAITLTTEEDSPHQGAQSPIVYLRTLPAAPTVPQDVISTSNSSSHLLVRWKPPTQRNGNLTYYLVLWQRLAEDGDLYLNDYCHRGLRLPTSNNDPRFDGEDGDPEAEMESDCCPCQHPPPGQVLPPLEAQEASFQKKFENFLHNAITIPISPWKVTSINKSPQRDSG
# Sequence of Insulin receptor-related protein (Homo sapiens) (P14616 747-1297 limits assumed): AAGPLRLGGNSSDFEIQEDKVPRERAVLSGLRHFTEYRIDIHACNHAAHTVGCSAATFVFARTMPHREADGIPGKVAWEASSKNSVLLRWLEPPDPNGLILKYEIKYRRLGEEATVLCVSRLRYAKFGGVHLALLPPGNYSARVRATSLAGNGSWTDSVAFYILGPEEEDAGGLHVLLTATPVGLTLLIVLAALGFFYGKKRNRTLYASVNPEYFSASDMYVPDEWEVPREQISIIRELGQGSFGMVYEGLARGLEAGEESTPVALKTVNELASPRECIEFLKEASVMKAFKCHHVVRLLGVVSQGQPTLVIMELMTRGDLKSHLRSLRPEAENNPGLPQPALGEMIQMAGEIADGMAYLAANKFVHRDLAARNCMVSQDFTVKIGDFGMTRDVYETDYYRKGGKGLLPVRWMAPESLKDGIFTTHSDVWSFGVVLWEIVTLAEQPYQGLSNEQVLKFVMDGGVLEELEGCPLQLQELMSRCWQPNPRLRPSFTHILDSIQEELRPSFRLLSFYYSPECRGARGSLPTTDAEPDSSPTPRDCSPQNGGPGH
# [9] = biological target: Insulin receptor-related protein (Homo sapiens) (UniProt P14616); conditions: at 1 µM
# [10] = biological target: T1, Tyrosine-protein kinase ITK/TSK (Homo sapiens) (UniProt Q08881); conditions: at 0.1 µM
# T1 sequence (whole entry): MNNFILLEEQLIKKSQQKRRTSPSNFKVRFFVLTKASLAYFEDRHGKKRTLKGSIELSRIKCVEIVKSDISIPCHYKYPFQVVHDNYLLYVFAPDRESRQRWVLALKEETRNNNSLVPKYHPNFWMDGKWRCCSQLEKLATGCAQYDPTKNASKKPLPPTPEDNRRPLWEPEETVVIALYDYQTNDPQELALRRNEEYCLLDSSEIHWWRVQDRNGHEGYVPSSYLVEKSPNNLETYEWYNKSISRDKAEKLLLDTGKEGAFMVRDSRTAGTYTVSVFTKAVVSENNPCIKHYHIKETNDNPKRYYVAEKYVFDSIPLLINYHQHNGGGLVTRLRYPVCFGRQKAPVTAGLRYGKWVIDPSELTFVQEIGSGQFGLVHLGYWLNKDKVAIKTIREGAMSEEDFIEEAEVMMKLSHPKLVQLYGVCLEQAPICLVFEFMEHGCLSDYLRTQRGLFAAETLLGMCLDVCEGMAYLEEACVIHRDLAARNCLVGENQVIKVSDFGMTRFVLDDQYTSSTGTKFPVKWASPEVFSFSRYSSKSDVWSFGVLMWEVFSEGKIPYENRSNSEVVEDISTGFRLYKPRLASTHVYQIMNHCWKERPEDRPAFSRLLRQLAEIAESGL
# [11] = biological target: T1, Tyrosine-protein kinase ITK/TSK (Homo sapiens); conditions: at 1 µM
# [12] = biological target: Tyrosine-protein kinase JAK1 (Homo sapiens) (UniProt P23458); conditions: at 0.1 µM
# [13] = biological target: Tyrosine-protein kinase JAK1 (Homo sapiens) (UniProt P23458); conditions: at 1 µM
# [14] = biological target: Tyrosine-protein kinase JAK2 (Homo sapiens) (UniProt O60674); conditions: at 0.1 µM
# Sequence of Tyrosine-protein kinase JAK2 (Homo sapiens) (O60674 whole entry): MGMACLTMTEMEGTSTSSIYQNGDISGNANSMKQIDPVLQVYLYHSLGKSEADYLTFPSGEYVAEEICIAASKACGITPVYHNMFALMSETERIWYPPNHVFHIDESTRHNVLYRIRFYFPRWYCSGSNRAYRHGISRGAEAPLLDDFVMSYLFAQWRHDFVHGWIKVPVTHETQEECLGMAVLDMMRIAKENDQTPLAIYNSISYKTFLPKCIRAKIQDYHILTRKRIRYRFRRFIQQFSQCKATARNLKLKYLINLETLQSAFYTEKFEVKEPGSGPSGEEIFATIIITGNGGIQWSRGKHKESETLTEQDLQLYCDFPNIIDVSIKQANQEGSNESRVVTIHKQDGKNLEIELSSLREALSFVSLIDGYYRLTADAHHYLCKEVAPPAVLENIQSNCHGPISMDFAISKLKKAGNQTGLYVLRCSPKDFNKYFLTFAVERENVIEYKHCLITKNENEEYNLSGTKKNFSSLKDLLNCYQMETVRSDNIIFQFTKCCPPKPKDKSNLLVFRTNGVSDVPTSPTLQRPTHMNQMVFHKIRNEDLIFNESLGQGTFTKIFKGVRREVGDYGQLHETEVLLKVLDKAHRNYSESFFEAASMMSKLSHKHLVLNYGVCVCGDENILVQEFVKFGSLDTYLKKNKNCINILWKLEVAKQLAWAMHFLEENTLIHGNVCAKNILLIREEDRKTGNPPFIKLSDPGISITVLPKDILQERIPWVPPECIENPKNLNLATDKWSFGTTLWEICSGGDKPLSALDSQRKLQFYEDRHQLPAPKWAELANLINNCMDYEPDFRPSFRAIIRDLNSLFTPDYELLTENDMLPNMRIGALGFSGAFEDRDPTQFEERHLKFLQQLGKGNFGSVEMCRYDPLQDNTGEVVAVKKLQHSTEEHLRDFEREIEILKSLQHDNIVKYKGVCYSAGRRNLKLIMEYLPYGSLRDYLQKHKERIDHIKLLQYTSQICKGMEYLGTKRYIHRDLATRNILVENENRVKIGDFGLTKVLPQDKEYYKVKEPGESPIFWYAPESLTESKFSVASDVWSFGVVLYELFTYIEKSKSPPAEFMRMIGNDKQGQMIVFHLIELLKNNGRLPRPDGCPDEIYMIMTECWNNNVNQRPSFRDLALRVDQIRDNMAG
# [15] = biological target: Tyrosine-protein kinase JAK2 (Homo sapiens) (UniProt O60674); conditions: at 1 µM
# [16] = biological target: T2, Tyrosine-protein kinase JAK3 (Homo sapiens) (UniProt P52333); conditions: at 0.1 µM
# T2 sequence (whole entry): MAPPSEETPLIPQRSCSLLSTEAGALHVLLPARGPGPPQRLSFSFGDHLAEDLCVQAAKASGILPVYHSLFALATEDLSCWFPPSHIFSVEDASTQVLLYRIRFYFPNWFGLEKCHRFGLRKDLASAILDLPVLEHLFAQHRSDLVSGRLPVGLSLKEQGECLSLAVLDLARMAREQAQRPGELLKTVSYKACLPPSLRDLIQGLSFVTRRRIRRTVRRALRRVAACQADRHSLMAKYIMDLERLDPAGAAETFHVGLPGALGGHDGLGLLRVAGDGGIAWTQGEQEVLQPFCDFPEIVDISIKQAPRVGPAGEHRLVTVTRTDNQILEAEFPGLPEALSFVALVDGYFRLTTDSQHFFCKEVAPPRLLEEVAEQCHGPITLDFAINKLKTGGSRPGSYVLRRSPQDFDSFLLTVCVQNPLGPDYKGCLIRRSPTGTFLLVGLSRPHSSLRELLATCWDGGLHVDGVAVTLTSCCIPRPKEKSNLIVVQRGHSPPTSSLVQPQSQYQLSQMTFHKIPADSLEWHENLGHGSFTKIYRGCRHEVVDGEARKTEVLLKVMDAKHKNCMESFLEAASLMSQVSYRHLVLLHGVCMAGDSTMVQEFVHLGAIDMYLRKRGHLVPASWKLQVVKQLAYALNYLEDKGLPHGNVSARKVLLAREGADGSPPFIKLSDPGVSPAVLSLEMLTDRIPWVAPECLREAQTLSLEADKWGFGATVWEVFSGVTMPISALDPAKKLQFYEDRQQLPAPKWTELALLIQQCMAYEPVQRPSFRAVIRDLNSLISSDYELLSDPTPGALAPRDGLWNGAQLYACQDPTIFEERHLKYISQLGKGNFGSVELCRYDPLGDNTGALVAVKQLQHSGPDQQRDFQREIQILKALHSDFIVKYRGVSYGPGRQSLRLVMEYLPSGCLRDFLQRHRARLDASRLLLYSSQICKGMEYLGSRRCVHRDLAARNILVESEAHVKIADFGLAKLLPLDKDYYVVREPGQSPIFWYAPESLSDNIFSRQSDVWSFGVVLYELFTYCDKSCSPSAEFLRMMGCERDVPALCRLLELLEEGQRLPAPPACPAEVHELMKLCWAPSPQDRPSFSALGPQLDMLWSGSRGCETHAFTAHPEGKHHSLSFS
# [17] = biological target: T2, Tyrosine-protein kinase JAK3 (Homo sapiens); conditions: at 1 µM
# [18] = biological target: Vascular endothelial growth factor receptor 2 (Homo sapiens) (UniProt P35968); conditions: at 0.1 µM
# Sequence of Vascular endothelial growth factor receptor 2 (Homo sapiens) (P35968 whole entry): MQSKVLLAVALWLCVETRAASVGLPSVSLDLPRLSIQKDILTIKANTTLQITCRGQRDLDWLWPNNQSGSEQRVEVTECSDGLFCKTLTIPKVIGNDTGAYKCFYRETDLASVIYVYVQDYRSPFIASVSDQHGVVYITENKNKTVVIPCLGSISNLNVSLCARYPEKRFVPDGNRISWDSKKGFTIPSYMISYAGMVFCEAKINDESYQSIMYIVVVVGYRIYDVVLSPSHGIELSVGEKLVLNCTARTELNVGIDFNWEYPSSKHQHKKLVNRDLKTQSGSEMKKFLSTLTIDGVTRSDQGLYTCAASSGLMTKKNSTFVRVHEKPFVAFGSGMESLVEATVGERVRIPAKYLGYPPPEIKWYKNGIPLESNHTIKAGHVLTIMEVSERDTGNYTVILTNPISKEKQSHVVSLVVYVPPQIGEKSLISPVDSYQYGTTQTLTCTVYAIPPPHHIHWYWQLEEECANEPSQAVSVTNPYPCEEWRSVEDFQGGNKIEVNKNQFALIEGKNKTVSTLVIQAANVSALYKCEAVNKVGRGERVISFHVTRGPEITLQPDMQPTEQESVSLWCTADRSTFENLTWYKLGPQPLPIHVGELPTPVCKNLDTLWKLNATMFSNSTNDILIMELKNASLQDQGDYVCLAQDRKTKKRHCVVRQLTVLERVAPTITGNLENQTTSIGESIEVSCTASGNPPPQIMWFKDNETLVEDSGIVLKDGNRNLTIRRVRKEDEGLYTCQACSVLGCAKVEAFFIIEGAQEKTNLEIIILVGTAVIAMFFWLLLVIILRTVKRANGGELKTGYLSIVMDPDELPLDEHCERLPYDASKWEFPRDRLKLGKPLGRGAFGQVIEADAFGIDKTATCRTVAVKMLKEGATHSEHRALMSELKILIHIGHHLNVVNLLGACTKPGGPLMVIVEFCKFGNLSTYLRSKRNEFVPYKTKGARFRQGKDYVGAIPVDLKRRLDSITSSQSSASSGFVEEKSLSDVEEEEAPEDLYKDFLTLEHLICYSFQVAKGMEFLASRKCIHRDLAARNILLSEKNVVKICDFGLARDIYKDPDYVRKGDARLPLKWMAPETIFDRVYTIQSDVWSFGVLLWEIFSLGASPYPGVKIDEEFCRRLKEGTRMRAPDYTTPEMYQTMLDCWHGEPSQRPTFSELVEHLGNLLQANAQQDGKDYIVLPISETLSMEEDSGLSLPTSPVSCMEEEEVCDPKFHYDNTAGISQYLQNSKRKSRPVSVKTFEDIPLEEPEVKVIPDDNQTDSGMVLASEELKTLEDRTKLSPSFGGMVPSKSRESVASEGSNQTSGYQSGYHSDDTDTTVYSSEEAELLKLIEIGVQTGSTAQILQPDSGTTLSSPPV
# [19] = biological target: Vascular endothelial growth factor receptor 2 (Homo sapiens) (UniProt P35968); conditions: at 1 µM
# [20] = biological target: Mast/stem cell growth factor receptor Kit (Homo sapiens) (UniProt P10721); conditions: at 0.1 µM;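 also: values are mean inhibition of KIT, from the GSK PKIS dataset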
Compound,inhibition [1],inhibition [2],inhibition [3],inhibition [4],inhibition [5],inhibition [6],inhibition [7],inhibition [8],inhibition [9],inhibition [10],inhibition [11],inhibition [12],inhibition [13],inhibition [14],inhibition [15],inhibition [16],inhibition [17],inhibition [18],inhibition [19],inhibition [20]
CN1CCN(Cc2ccc(-c3cc4ncnc(Nc5ccc(OCc6cccc(F)c6)c(Cl)c5)c4s3)o2)CC1,9.29% and 9.99%,3.14% and 4.38%,7.61% and 13.1%,-0.2% and 3.7%,1.01% and 6.72%,2.51% and 7.21%,3.07% and 7.9%,1.81% and 2.44%,3.22% and 4.36%,1.02% and 2.31%,2.43% and 2.68%,1.06% and 6.88%,3.27% and 18.5%,0.99% and 0.67%,0.57% and 0.86%,-2.47% and -0.74%,-1.79% and -0.23%,7.34% and 7.83%,24% and 24.2%,3.38% and 6.79%
CCS(=O)(=O)c1ccc(OC)c(Nc2ncc(-c3cccc(C(C)=O)c3)o2)c1,71.4%,11%,71.2%,1.64%,3.11%,2.36%,2.68%,2.22%,3.18%,0.98%,2.71%,0.61%,6.56%,0.16%,1.8%,-1.13%,1.72%,16.4%,58.9%,19.7%
N#Cc1cccc(Nc2ncc(-c3ccccc3)o2)c1,10.8%,0.69%,7.33%,0.34%,0.27%,1.81%,4.42%,0.61%,-0.06%,1.16%,2.42%,0.52%,10.7%,0.78%,0.35%,-1.06%,-0.94%,3.11%,11%,19.9%
Fc1cccc(COc2ccc(Nc3ncncc3C#Cc3ccccc3)cc2Cl)c1,2.9%,5.09%,7.44%,3.73%,3.91%,2.77%,4.63%,0.84%,3.29%,1.58%,1.93%,2.37%,14.7%,1.34%,2.01%,-1.12%,0.1%,5.83%,6.38%,3.62%
CN(C)CCNC(=O)Nc1ccc(N(C)c2ccnc(Nc3ccc(CS(C)(=O)=O)cc3)n2)cc1,3.44%,6.05%,12.3%,5.44%,8.75%,3.47%,5.6%,2.48%,3.81%,1.62%,3.84%,3.89%,-1.93%,1.46%,3.2%,-1.47%,-0.17%,7.04%,18.9%,13.9%
CC(C)c1ccc(-c2cc(-c3c[nH]nc3-c3ccccn3)ccn2)cc1,1.91%,2.47%,4.67%,1%,2.04%,-0.15%,1.37%,-0.94%,-0.37%,0.84%,1.69%,-1.37%,1.1%,0.74%,0.23%,0.23%,0.8%,9.43%,32.4%,0.6%
Cc1nnc(-c2cccc(-c3ccc(C(=O)NCC4CC4)cc3)c2)o1,0.54%,5.93%,8.3%,3.76%,6.53%,9.39%,5.71%,4.48%,3.22%,0.99%,2.05%,2.76%,9.78%,1.87%,2.79%,-1.21%,0.46%,6.85%,9.47%,7.19%
CS(=O)(=O)Nc1ccc(-c2ccc3c(NC(=O)C4CC4)n[nH]c3c2)cc1,2.5%,5.35%,8.62%,7.15%,5.41%,4.13%,5.66%,3.14%,2.41%,1.56%,4.27%,2.35%,-1.13%,1.06%,2.88%,-0.85%,1.11%,4.26%,9.88%,1.72%
COC(=O)Nc1nc2cc(Oc3ccc(NC(=O)Nc4ccccc4)cc3)ccc2[nH]1,4.68%,2.26%,4.53%,0.4%,-0.2%,3.75%,6.99%,0.98%,1.1%,-0.1%,1.86%,3.81%,9.99%,0.07%,1.12%,-1.68%,-0.28%,4.55%,7.27%,29.2%
CS(=O)(=O)Nc1ccc(-c2cc(-c3ccccc3)cc(C(N)=O)c2N)cc1,-0.83%,2.58%,4.51%,15.8%,8.99%,4.43%,3.29%,-1.45%,0.85%,0.8%,0.76%,0.16%,2.62%,0.9%,3.86%,-0.01%,0.58%,1.74%,4.53%,3.8%
COc1ccccc1-c1cc(/C=C2\C(=O)Nc3ncc(Br)cc32)cc(Br)c1O,26.3%,7.67%,12.5%,0.89%,2.09%,3.72%,6.87%,2.46%,1.02%,1.08%,3.95%,2.55%,0.51%,1.66%,3.2%,-0.19%,5.39%,6.49%,8.56%,8.06%
CC1=C(C(=O)Nc2ccc3[nH]ncc3c2)C(c2ccc(F)cc2)N=C(c2ccc(C(F)(F)F)nc2)N1 (stereo not given),3.27%,4.24%,12.2%,3.5%,3.35%,3.82%,1.7%,1.92%,1.25%,1.64%,2.33%,1.34%,1.91%,1.27%,2.08%,0.58%,1.34%,5.88%,9.39%,4.11%
CCn1c(-c2nonc2N)nc2cncc(C(=O)NCCNC)c21,2%,4.96%,6.37%,1.12%,5.76%,5.87%,15.3%,3.26%,5.53%,-0.27%,0.3%,0.48%,2.04%,2.49%,0.73%,-3.8%,-2.17%,4.45%,13.5%,6.23%
